Assay outcomes deposited in PubChem by Broad Institute.
Pf Dd2 growth = P. falciparum Dd2 growth inhibition. AID 1159554. SYBR Green, 72 h; hits give low values. 2.3% of 94,000 active. activity change, % at 10 µM; in the data active means activity change below about -80%
C diff growth = C. difficile growth inhibition. Clostridium difficile clinical isolate growth, OD600, 24 h; hits give low values. growth activity, negative = inhibition, % at 16 µg/mL (by protocol). 0.25% of 86,000 active. AID 1259249;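 active means mean growth activity at or below -80% and every replicate also at or below -80%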
Tcruzi prolif = inhibitors of T. cruzi proliferation. T. cruzi beta-gal in NIH3T3, GalScreen luminescence, 90 h. inhibition, % at 8.34 µM. 5.9% of 77,000 active. AID 624255;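 active means mean inhibition above about 93%, with at least 55% of replicates each passing it, limit read from the data, passing the limit was not always enough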
Hits are given with their value; n = inactive; u = inconclusive; x = no result given; ! = a repeat was not active. Shown are actives, neighbours in structure and some others; about 6.8% of the full set was active somewhere.

SMILES | Pf Dd2 growth | C diff growth | Tcruzi prolif
C[C@H]1CN([C@@H](C)CO)C(=O)c2cccc(NC(=O)Nc3ccc4c(c3)OCO4)c2O[C@H]1CN(C)Cc1ccc(C(=O)Nc2ccccc2N)cc1 | n | x | n
Cc1ccc(S(=O)(=O)N(C)C[C@@H]2OCCCC[C@@H](C)Oc3ccc(NC(=O)NC4CCCCC4)cc3C(=O)N([C@H](C)CO)C[C@@H]2C)cc1 | n | n | n
COc1ccc(NC(=O)N(C)C[C@H]2Oc3ccc(NC(=O)Nc4c(C)noc4C)cc3C(=O)N([C@@H](C)CO)C[C@H]2C)cc1 | n | n | n
COc1ccc2c3c(n(C)c2c1)[C@H](CO)N(C(=O)C1CCC1)CC31CCN(Cc2cccc(F)c2)CC1 | -84.4 | n | x
O=C(C[C@H]1C[C@H]2c3cc(NC(=O)Nc4ccccc4)ccc3O[C@H]2[C@H](CO)O1)NCC1CC1 | n | n | n
Cc1ccc(-c2ccc3c(c2)O[C@H](CN(C)C)[C@H](C)CN([C@H](C)CO)S3(=O)=O)cc1 | n | n | n
COc1ccc(-c2ccc([C@H]3[C@H]4CN(CC5CCOCC5)CCCCN4[C@H]3CO)cc2)cc1 | n | n | n
CCC(=O)N1CC2(C1)CN(Cc1ccccc1Cl)[C@H](CO)c1[nH]c3cc(OC)ccc3c12 | -85 | n | x
O=C(C[C@@H]1CC[C@@H]2[C@H](COC[C@@H](O)CN2Cc2ccc(F)cc2)O1)NCCc1ccccc1 | n | x | n
C[C@@H]1CCCCO[C@@H](CN(C)C(=O)C2CCCCC2)[C@@H](C)CN([C@H](C)CO)C(=O)c2cc(NS(C)(=O)=O)ccc2O1 | n | n | n
O=C(C[C@@H]1CC[C@@H]2[C@H](COC[C@@H](O)CN2S(=O)(=O)c2ccc(F)cc2)O1)NCc1ccc(Cl)c(Cl)c1 | n | n | n
O=C(C1CCCC1)N1CC[C@@H]2[C@H](CO)Nc3ccc(C4=CCCCC4)cc3[C@@H]21 | -83 | n | x
C[C@@H]1CCCCO[C@@H](CN(C)C(=O)Nc2cccc3ccccc23)[C@@H](C)CN([C@H](C)CO)C(=O)c2cc(NC(=O)C3CCCCC3)ccc2O1 | n | n | n
CCCC#Cc1ccc2c(c1)O[C@@H](CN(C)C(=O)C1CCCCC1)[C@H](C)CN([C@H](C)CO)S2(=O)=O | n | n | n
CC(C)CC#Cc1ccc2c(c1)O[C@@H](CN(C)Cc1ccc3c(c1)OCO3)[C@H](C)CN([C@@H](C)CO)S2(=O)=O | -81 | n | n
N#C[C@H]1[C@@H](c2ccc(C#Cc3ccccc3F)cc2)[C@@H](CO)N1C(=O)C1CCCC1 | -89 | n | x
COc1cccc(-c2ccc3c(c2)[C@H]2[C@H](CCN2C(=O)C2CCCCC2)[C@@H](CO)N3)c1 | -88 | n | x
CCCN(C)C[C@H]1Oc2cc(C#Cc3cccnc3)ccc2S(=O)(=O)N([C@H](C)CO)C[C@@H]1C | -82.4 | n | n
C[C@@H](NC(=O)C[C@@H]1C=C[C@H](NC(=O)C2CCC2)[C@@H](CO)O1)c1ccccc1 | n | x | n
CCCC#Cc1ccc2c(c1)O[C@H](CN(C)Cc1cncnc1)[C@@H](C)CN([C@H](C)CO)S2(=O)=O | n | n | n
O=C(C1CCCC1)N1CCCCN2[C@H](C1)[C@@H](c1ccc(C#CC3CC3)cc1)[C@@H]2CO | n | n | n
COc1ccc(S(=O)(=O)Nc2ccc3c(c2)C(=O)N([C@H](C)CO)C[C@@H](C)[C@@H](CN(C)C(=O)Nc2ccc(F)cc2)O3)cc1 | n | n | n
C(=C\c1ccc(C2[C@@H]3CN(Cc4ccc5c(c4)OCO5)C[C@H]2N3)cc1)/c1ccccc1 (stereo partly specified) | u | -98.7 | x
C[C@H](CO)N1C[C@H](C)[C@H](CN(C)Cc2cccc(F)c2)Oc2ncc(C3=CCCCC3)cc2C1=O | n | n | x
COc1ccc(S(=O)(=O)N(C)C[C@H]2OCCCC[C@H](C)Oc3ccc(NS(=O)(=O)c4cccs4)cc3C(=O)N([C@@H](C)CO)C[C@H]2C)cc1 | -83 | n | n
SMILES | Pf Dd2 growth | C diff growth | Tcruzi prolif
COc1ccc(S(=O)(=O)N(C)C[C@@H]2OCCCC[C@H](C)Oc3ccc(NS(=O)(=O)c4cccs4)cc3C(=O)N([C@H](C)CO)C[C@@H]2C)cc1 | n | n | n
O=C(C[C@@H]1CC[C@H]2[C@@H](COC[C@@H](O)CN2C(=O)c2ccc(F)cc2)O1)N1CCOCC1 | n | x | n
C[C@H](CO)N1C[C@H](C)[C@H](CN(C)S(=O)(=O)c2ccccc2)OCCCC[C@H](C)Oc2ccc(N(C)C)cc2C1=O | n | n | n
C[C@@H]1CN([C@@H](C)CO)C(=O)Cc2cc(NC(=O)Nc3ccccc3)ccc2O[C@H]1CN(C)Cc1ccc2c(c1)OCO2 | -88.5 | n | n
Cc1ccc(S(=O)(=O)N(C)C[C@H]2OCCCC[C@H](C)Oc3ccc(NC(=O)NC4CCCCC4)cc3C(=O)N([C@H](C)CO)C[C@H]2C)cc1 | -83 | n | n
CN(C)C(=O)C[C@H]1CC[C@H]2[C@@H](COC[C@H](O)CN2CC2CC2)O1 | n | x | n
COc1ccc(-c2ccc(C3[C@@H]4CN(Cc5cc(OC)cc(OC)c5)C[C@H]3N4)cc2)cc1 (stereo partly specified) | -87.5! | -100.5! | x
C[C@H]1CN([C@@H](C)CO)S(=O)(=O)c2ccc(-c3ccc(F)cc3)cc2O[C@H]1CN(C)C(=O)C1CCC1 | n | x | n
C[C@H]1CN([C@@H](C)CO)C(=O)Cc2cc(NC(=O)C3CCCCC3)ccc2O[C@@H]1CN(C)Cc1ccc(C(=O)Nc2ccccc2N)cc1 | -88 | n | x
COc1ccccc1-c1ccc2c(c1)O[C@H](CN(C)Cc1ccc3c(c1)OCO3)[C@@H](C)CN([C@H](C)CO)S2(=O)=O | -84 | n | x
CC(C)C#Cc1ccc2c(c1)O[C@@H](CN(C)Cc1ccccc1)[C@H](C)CN([C@@H](C)CO)S2(=O)=O | n | n | n
COC(=O)[C@@H]1[C@@H](CO)[C@@H]2Cn3c(cccc3=O)[C@@H]2N1C(=O)C1CCCC1 | n | n | x
COc1ccc(C#Cc2cnc3c(c2)C(=O)N([C@H](C)CO)C[C@H](C)[C@H](CN(C)C(=O)c2ccccc2F)O3)cc1 | -83.7 | n | n
COCC(=O)N1CC2(CCN(Cc3nccs3)CC2)c2c(n(C)c3cc(OC)ccc23)[C@H]1CO | n | n | x
C[C@H](CO)N1C[C@H](C)[C@H](CN(C)Cc2ccccc2)Oc2ccc(NC(=O)Nc3cccc4ccccc34)cc2C1=O | n | n | n
CCNC(=O)[C@@H]1[C@@H](CO)[C@@H]2Cn3c(ccc(-c4ccccc4F)c3=O)[C@@H]2N1CC | n | n | n
C[C@@H]1CCCCO[C@H](CN(C)CC2CCCCC2)[C@@H](C)CN([C@H](C)CO)C(=O)c2cc(NC(=O)CCCN(C)C)ccc2O1 | n | n | n
CCC(=O)Nc1ccc2c(c1)C(=O)N(C)[C@H]1CC[C@H](CC(=O)NCc3ccc(OC)cc3)O[C@H]1CO2 | n | n | n
COc1ccc(CN(C)C[C@H]2Oc3ccc(NC(=O)Cc4cn(C)c5ccccc45)cc3CC(=O)N([C@H](C)CO)C[C@H]2C)cc1 | n | n | n
